The campaign covered roughly 5,500 compounds. About 2,000 (36%) were called active. Roughly 18% stayed inconclusive and do not appear here. No stated cut-off is given here; in the data, active means normalized growth mostly below about 0.91 (no sharp cut-off); inconclusive means no clear call, values can overlap the other calls; inactive means mostly above about 0.92. The list shows a part of the results.
Experiment: chemical genetic growth profiling, strain panel (AID 1159580);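 further: tested at 20 µM; growth read once vehicle control cultures reached saturation at 30 °C; 1 = growth at the plate median or of vehicle wells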
Settings: growth OD

Measured: normalized growth

OC[C@@H](O)[C@@H](O[C@@H]1O[C@H](CO)[C@@H](O)[C@H](O)[C@H]1O)[C@H](O)[C@@H](O)CO
inactive: S. cerevisiae deletion strains, locus YJR075W, strain HOC1, stronger effect = lower value 1.01 | S. cerevisiae deletion strains, locus YKL009W, strain mrt4, stronger effect = lower value 1.02 | S. cerevisiae deletion strains, locus YKL068W, stronger effect = lower value 0.999 | S. cerevisiae deletion strains, locus YKL085W, strain MDH1 (second series), stronger effect = lower value 0.998 | S. cerevisiae deletion strains, locus YKL085W, strain MDH1, stronger effect = lower value 0.998 | S. cerevisiae deletion strains, locus YKL160W, strain elf1, stronger effect = lower value 1.02 | S. cerevisiae deletion strains, locus YKL190W, strain CNB1, stronger effect = lower value 1 | S. cerevisiae deletion strains, locus YKR001C, strain vps1, stronger effect = lower value 1.02 | S. cerevisiae deletion strains, locus YKR026C, strain gcn3, stronger effect = lower value 0.991 | S. cerevisiae deletion strains, locus YKR091W, strain srl3, stronger effect = lower value 0.996 | S. cerevisiae deletion strains, locus YLL001W, strain dnm1, stronger effect = lower value 1.01 | S. cerevisiae deletion strains, locus YLL026W, stronger effect = lower value 0.994 | S. cerevisiae deletion strains, locus YLL041C, strain sdh2, stronger effect = lower value 0.989 | S. cerevisiae deletion strains, locus YLR027C, strain aat2, stronger effect = lower value 0.997 | S. cerevisiae deletion strains, locus YLR039C, strain RIC1, stronger effect = lower value 1.06 | S. cerevisiae deletion strains, locus YLR058C, strain SHM2, stronger effect = lower value 1.01 | S. cerevisiae deletion strains, locus YLR102C, strain apc9, stronger effect = lower value 1.01 | S. cerevisiae deletion strains, locus YLR113W, strain HOG1, stronger effect = lower value 0.99 | S. cerevisiae deletion strains, locus YLR221C, strain rsa3, stronger effect = lower value 1.04 | S. cerevisiae deletion strains, locus YLR258W, strain gsy2, stronger effect = lower value 1 | S. cerevisiae deletion strains, locus YLR262C, strain YPT6 (second series), stronger effect = lower value 1.01 | S. cerevisiae deletion strains, locus YLR262C, strain YPT6, stronger effect = lower value 1.05 | S. cerevisiae deletion strains, locus YLR268W, strain sec22, stronger effect = lower value 0.999 | S. cerevisiae deletion strains, locus YLR320W, strain mms22, stronger effect = lower value 1.04 | S. cerevisiae deletion strains, locus YLR330W, strain CHS5, stronger effect = lower value 1.01 | S. cerevisiae deletion strains, locus YLR342W, strain FKS1 (second series), stronger effect = lower value 1.12 | S. cerevisiae deletion strains, locus YLR342W, strain FKS1, stronger effect = lower value 0.974 | S. cerevisiae deletion strains, locus YLR357W, strain rsc2, stronger effect = lower value 0.958 | S. cerevisiae deletion strains, locus YLR370C, strain arc18, stronger effect = lower value 0.996 | S. cerevisiae deletion strains, locus YLR371W, strain rom2, stronger effect = lower value 1.01 | S. cerevisiae deletion strains, locus YLR384C, strain iki3, stronger effect = lower value 0.999 | S. cerevisiae deletion strains, locus YLR418C, strain cdc73, stronger effect = lower value 0.974 | S. cerevisiae deletion strains, locus YML016C, strain PPZ1, stronger effect = lower value 1.01 | S. cerevisiae deletion strains, locus YML032C, strain rad52, stronger effect = lower value 1.05 | S. cerevisiae deletion strains, locus YML120C, strain ndi1, stronger effect = lower value 0.985 | S. cerevisiae deletion strains, locus YML124C, strain tub3, stronger effect = lower value 1.01 | S. cerevisiae deletion strains, locus YMR058W, strain fet3, stronger effect = lower value 0.99 | S. cerevisiae deletion strains, locus YMR078C, strain ctf18, stronger effect = lower value 1.02 | S. cerevisiae deletion strains, locus YMR125W, strain sto1, stronger effect = lower value 0.938 | S. cerevisiae deletion strains, locus YMR129W, stronger effect = lower value 0.992 | S. cerevisiae deletion strains, locus YMR205C, strain PFK2, stronger effect = lower value 1.03 | S. cerevisiae deletion strains, locus YMR223W, strain ubp8, stronger effect = lower value 1.06 | S. cerevisiae deletion strains, locus YMR231W, strain pep5, stronger effect = lower value 0.983 | S. cerevisiae deletion strains, locus YMR263W, strain SAP30, stronger effect = lower value 1.02 | S. cerevisiae deletion strains, locus YMR307W, strain GAS1, stronger effect = lower value 1.1 | S. cerevisiae deletion strains, locus YNL067W, strain RPL9B, stronger effect = lower value 0.998 | S. cerevisiae deletion strains, locus YNL071W, strain lat1, stronger effect = lower value 0.986 | S. cerevisiae deletion strains, locus YNL128W, strain TEP1, stronger effect = lower value 0.985 | S. cerevisiae deletion strains, locus YNL153C, strain GIM3, stronger effect = lower value 1 | S. cerevisiae deletion strains, locus YNL183C, strain NPR1, stronger effect = lower value 0.982 | S. cerevisiae deletion strains, locus YNL209W, strain ssb2, stronger effect = lower value 0.999 | S. cerevisiae deletion strains, locus YNL233W, strain BNI4, stronger effect = lower value 1.02 | S. cerevisiae deletion strains, locus YNL248C, strain rpa49, stronger effect = lower value 0.976 | S. cerevisiae deletion strains, locus YNL250W, strain rad50, stronger effect = lower value 1.02 | S. cerevisiae deletion strains, locus YNL271C, strain bni1, stronger effect = lower value 1.03 | S. cerevisiae deletion strains, locus YNL298W, strain CLA4, stronger effect = lower value 1.02 | S. cerevisiae deletion strains, locus YNL307C, strain MCK1, stronger effect = lower value 1.03 | S. cerevisiae deletion strains, locus YNL322C, strain KRE1 (second series), stronger effect = lower value 0.991 | S. cerevisiae deletion strains, locus YNL322C, strain KRE1, stronger effect = lower value 1.01 | S. cerevisiae deletion strains, locus YNR049C, strain mso1, stronger effect = lower value 0.993 | S. cerevisiae deletion strains, locus YNR052C, strain pop2, stronger effect = lower value 1.01 | S. cerevisiae deletion strains, locus YOL006C, strain TOP1, stronger effect = lower value 1.07 | S. cerevisiae deletion strains, locus YOL012C, strain htz1 1.19 | S. cerevisiae deletion strains, locus YOL147C, strain pex11, stronger effect = lower value 1.01 | S. cerevisiae deletion strains, locus YOR001W, strain rrp6, stronger effect = lower value 0.968 | S. cerevisiae deletion strains, locus YOR061W, strain CKA2, stronger effect = lower value 1.02 | S. cerevisiae deletion strains, locus YOR069W, strain VPS5, stronger effect = lower value 1.01 | S. cerevisiae deletion strains, locus YOR070C, strain gyp1, stronger effect = lower value 0.994 | S. cerevisiae deletion strains, locus YOR080W, strain dia2, stronger effect = lower value 0.995 | S. cerevisiae deletion strains, locus YOR083W, strain WHI5, stronger effect = lower value 1.03 | S. cerevisiae deletion strains, locus YOR106W, strain vam3, stronger effect = lower value 0.998 | S. cerevisiae deletion strains, locus YOR136W, strain idh2, stronger effect = lower value 1.02 | S. cerevisiae deletion strains, locus YOR144C, strain elg1, stronger effect = lower value 1 | S. cerevisiae deletion strains, locus YOR184W, strain ser1, stronger effect = lower value 1.08 | S. cerevisiae deletion strains, locus YOR231W, strain MKK1, stronger effect = lower value 1 | S. cerevisiae deletion strains, locus YOR265W, strain rbl2, stronger effect = lower value 1 | S. cerevisiae deletion strains, locus YOR270C, strain vph1, stronger effect = lower value 0.956 | S. cerevisiae deletion strains, locus YOR290C, strain snf2, stronger effect = lower value 1 | S. cerevisiae deletion strains, locus YOR316C, strain cot1, stronger effect = lower value 1.01 | S. cerevisiae deletion strains, locus YPL051W, strain arl3, stronger effect = lower value 1.02 | S. cerevisiae deletion strains, locus YPL055C, strain LGE1, stronger effect = lower value 0.991 | S. cerevisiae deletion strains, locus YPL078C, strain atp4, stronger effect = lower value 1 | S. cerevisiae deletion strains, locus YPL106C, strain sse1, stronger effect = lower value 1.01 | S. cerevisiae deletion strains, locus YPL240C, strain hsp82, stronger effect = lower value 0.997 | S. cerevisiae deletion strains, locus YPL241C, strain CIN2, stronger effect = lower value 1.01 | S. cerevisiae deletion strains, locus YPL256C, strain CLN2, stronger effect = lower value 0.985 | S. cerevisiae deletion strains, locus YPR119W, strain clb2, stronger effect = lower value 1 | S. cerevisiae deletion strains, locus YPR141C, strain kar3, stronger effect = lower value 1.02 | S. cerevisiae deletion strains, locus YPR163C, strain tif3, stronger effect = lower value 1.01 | S. cerevisiae deletion strains, locus YPR167C, strain met16, stronger effect = lower value 1 | S. cerevisiae deletion strains, strain wtn01, stronger effect = lower value 0.992 | S. cerevisiae strains, strain wild type, stronger effect = lower value 1.02

Reference: PubChem BioAssay AID1159580 (chemical genetic matrix, 2015)
